This is an account of results in PubChem BioAssay (Tox21).

Values joined by “and” are separate entries in the source; they are usually repeats but may differ in a detail not shown here. Equal values may be shown once. Inconclusive results are not listed. A call without a number means that no potency is given here. Unmarked numbers belong to inactive results. Active and inactive are the calls of the source. No rule for the calls is given here.
Potency is read from the fitted curve at half-maximal effect.

This assay can be described thus: qHTS assay to identify small molecule antagonists of the estrogen related receptor signaling pathway with the pleiotropic PPARgamma coactivator (PGC) from Tox21 10K library (AID 1224841). Also: actives are mostly falling curves and most rising ones were filed inactive; nearly all actives have a fitted effect of over 50% in size. The settings on record: PGC/ERR reporter cell line, ONE-Glo luciferase, 18 h; series mostly up to 92.4 µM. The source says: U.S. Tox21 Program National Center for Advancing Translational Sciences [NCATS] NIH Chemical Genomics Center [NCGC] U.S. Environmental Protection Agency [EPA] National Institutes of Environmental Health Sciences [NIEHS] National Toxicology Program [NTP] U.S. Food and Drug Administration [FDA] Tox21 Assay Overview: Estrogen related receptors (ERRs), the first orphan nuclear receptors discovered, play an important role in the control of cellular energy metabolism. ERRs are required for high-energy production in response to the environmental challenges. The pleiotropic PPARgamma coactivator (PGC) is a major partner of ERR and a key regulator in energy homeostasis. Together they have been implicated in the etiology of metabolic disorders such as Type 2 diabetes and metabolic syndrome. ERR-alpha was also identified as an adverse marker for breast cancer progression; ERR-alpha-positive tumors have a poor prognosis. To screen and to identify environmental compounds that perturb the ERR and PGC/ERR signaling pathways could provide valuable information for potential therapeutic or preventive measures in the treatment of metabolic disease. For identifying PGC/ERR antagonists, PGC/ERR cell line (provided by NTP) has been used to screen Tox21 10K library.
Tox21 Assay Protocol Summary: The PGC/ERR cells were dispensed at 2,000 cells/5 ul/well in 1536-well white plates using a Multidrop dispenser. After the assay plates were incubated at a 37 C/5% CO2 incubator for 6 hours, 23 nL of compounds dissolved in DMSO, positive and negative controls or DMSO only was transferred to the assay plate by a pin tool. The plates were incubated at 37 C for 18 hours. 4 ul/well of One-Glo reagent was added into the assay plates using a Flying Reagent Dispenser. After 30-minute incubation at room temperature, the luminescence intensity in the plates was measured using a ViewLux plate reader.
Regarding `CCOCOCC`, the Potency result is “inactive”.
`Clc1ccc(C(Cn2ccnc2)OCc2ccsc2Cl)c(Cl)c1` (stereo not given): the Potency is 18.8 µM (active).
Still for that read-out and setting: the result for `O=S(=O)(O)CCCN1CCOCC1` reads “inactive”; that for `COc1cc(C(=O)NS(=O)(=O)c2ccccc2C)ccc1Cc1cn(C)c2ccc(NC(=O)OC3CCCC3)cc12`, “inactive”; that for `NC(=O)c1ccccc1N`, “inactive”.
Still for that read-out and setting: the result for `COC(=O)[C@]1(C)CCC[C@@]2(C)[C@H]1CC=C1C=C(C(C)C)CC[C@@H]12` reads “inactive”.
On to `CCCCOCC`, for which the Potency entry was “inactive”.
Still for that read-out and setting: for `C[C@H]1O[C@@H](O[C@H]2[C@@H](O)C[C@H](O[C@H]3[C@@H](O)C[C@H](O[C@H]4CC[C@@]5(C)[C@H](CC[C@@H]6[C@@H]5C[C@@H](O)[C@]5(C)[C@@H](C7=CC(=O)OC7)CC[C@]65O)C4)O[C@@H]3C)O[C@@H]2C)C[C@H](O)[C@@H]1O` the value was 154 nM (active) and 107 nM (active).
As for `NC1(c2ccc(-c3nc4ccn5c(=O)[nH]nc5c4cc3-c3ccccc3)cc2)CCC1`, the Potency is 3.35 µM (active).
Regarding `C=CC(=C)CC/C=C(\C)CCC=C(C)C`, the activity, negative = inhibition was 0% [at 19 µM].
`COc1cc(C=C2CCC/C(=C\c3ccc(O)c(OC)c3)C2=O)ccc1O`: the Potency is 11.9 µM (active).
Still for that read-out and setting: the result for `Cc1nc(Nc2ncc(C(=O)Nc3c(C)cccc3Cl)s2)cc(N2CCN(CCO)CC2)n1` reads “inactive”; that for `C[Si](C)(C)Cl`, “inactive”; that for `O=C1c2c(O)ccc([N+](=O)[O-])c2C(=O)c2c([N+](=O)[O-])ccc(O)c21`, 9.6 µM (active).
Turning to `CC1(C)COCN1`, the Potency result was “inactive”.
Same read-out and setting: the result for `CCO[Si](C)(C)OCC` reads 24.3 µM (active).
On to `CC(C)(c1cc(Br)c(O)c(Br)c1)c1cc(Br)c(O)c(Br)c1`, for which the Potency result was “inactive”.
As for `CC(=O)Oc1ccc(C2(c3ccc(OC(C)=O)cc3)C(=O)Nc3ccccc32)cc1`, the Potency entry is “inactive”.
Take `O=C(c1ccccc1)c1cc(Cl)ccc1O`: the Potency entry was “inactive”.
Turning to `O=S(=O)(O)c1cc(S(=O)(=O)O)c2ccc3c(S(=O)(=O)O)cc(S(=O)(=O)O)c4ccc1c2c43`, the activity, negative = inhibition is 13.5% [at 19 µM].
Take `CCOC(/C=C(\C)CCC=C(C)C)OCC`: the Potency result is “inactive”.
For the compound `CCc1cccc(CC)c1NC(=O)C(=O)O`, the Potency result is “inactive”.
As to `CCCCCCCCCCCCCCCC`, the Potency entry was “inactive”.
On the same count and under the same terms, for `C(=C/c1ccccc1)/c1ccccc1` the value was “inactive”; for `C[C@]12CC[C@H]3C(=CCc4cc(O)ccc43)[C@@H]1CCC2=O`, “inactive”.
`CC(C)(C)CC(C)(C)c1ccccc1O`: the Potency entry was “inactive”.
Same read-out and setting: for `CCN(CC)c1ccc(N)cc1` the value was 2.5 µM (active); for `CC1CCCCN1CCCOC(=O)c1ccc(OC2CCCCC2)cc1` (stereo not given), “inactive”.
Turning to `O[C@@H](c1cc(C(F)(F)F)nc2c(C(F)(F)F)cccc12)[C@H]1CCCCN1`, the Potency result is “inactive”.
Still for that read-out and setting: for `CC1(C)C(=O)N(Br)C(=O)N1Br` the value was “inactive”; for `CCCCCCCC/C=C/CCCOC(C)=O`, “inactive”.
As to `O=C1OC(=O)c2cccc3cccc1c23`, the Potency result is “inactive”.
As for `CCCC(CC)CCCCCCCN` (stereo not given), the Potency entry is “inactive”.
As for `C/C=C/C(=O)Oc1c(CCCCCC(C)C)cc([N+](=O)[O-])cc1[N+](=O)[O-]`, the Potency is 6.86 µM (active).
On the same count and under the same terms, for `C=CC(=O)OCCOCC(CC)(COCCOC(=O)C=C)COCCOC(=O)C=C` the value was 40.2 µM (active); for `CC(C)c1ccc(O)c(C(C)C)c1`, “inactive”; for `O=C1NC2CCCCN2C12CCN(CCCN1c3ccccc3CCc3ccc(Cl)cc31)CC2` (stereo not given), 10.6 µM (active).
Still for that read-out and setting: the result for `CC1=C(/C=C/C(C)=C/C=C/C(C)=C/C(=O)Nc2ccc(O)cc2)C(C)(C)CCC1` reads 6.27 µM (active); that for `O=C1c2c(O)ccc(O)c2C(=O)c2c(NCCNCCO)ccc(NCCNCCO)c21`, “inactive”; that for `O=C1NCCN1CCN1CCC(c2cn(-c3ccc(F)cc3)c3ccc(Cl)cc23)CC1`, “inactive”.
